The target in test [1] is Protein kinase C gamma type (Homo sapiens) (UniProt P05129). Particulars: at 1 µM.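 Further: each value is an averaged percent inhibition of the enzyme.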
Test [2] concerns the target T1, Protein kinase C iota type (Homo sapiens) (UniProt P41743).
T1 sequence (whole entry): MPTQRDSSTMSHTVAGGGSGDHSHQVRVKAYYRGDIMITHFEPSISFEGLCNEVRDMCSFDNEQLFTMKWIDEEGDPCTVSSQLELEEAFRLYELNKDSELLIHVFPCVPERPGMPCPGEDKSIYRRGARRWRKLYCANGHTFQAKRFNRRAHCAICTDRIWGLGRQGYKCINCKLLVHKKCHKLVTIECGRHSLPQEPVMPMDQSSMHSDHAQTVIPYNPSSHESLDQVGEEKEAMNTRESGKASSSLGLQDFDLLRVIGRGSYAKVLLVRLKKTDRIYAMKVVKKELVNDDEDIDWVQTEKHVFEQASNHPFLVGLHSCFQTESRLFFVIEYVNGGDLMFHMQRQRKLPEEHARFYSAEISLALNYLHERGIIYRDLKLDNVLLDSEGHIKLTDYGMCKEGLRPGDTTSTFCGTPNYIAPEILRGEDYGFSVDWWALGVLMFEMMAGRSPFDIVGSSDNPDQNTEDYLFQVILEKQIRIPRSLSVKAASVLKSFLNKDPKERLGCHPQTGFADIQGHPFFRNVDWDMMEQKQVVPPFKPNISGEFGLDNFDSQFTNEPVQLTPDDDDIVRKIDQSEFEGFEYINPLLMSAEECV
The settings on record: at 0.1 µM.

Test [3] has as its target T1, Protein kinase C iota type (Homo sapiens). The settings on record: at 1 µM.
The target of test [4] is Protein kinase C theta type (Homo sapiens) (UniProt Q04759). Particulars: at 0.1 µM.
Sequence of Protein kinase C theta type (Homo sapiens) (Q04759 whole entry, looked up): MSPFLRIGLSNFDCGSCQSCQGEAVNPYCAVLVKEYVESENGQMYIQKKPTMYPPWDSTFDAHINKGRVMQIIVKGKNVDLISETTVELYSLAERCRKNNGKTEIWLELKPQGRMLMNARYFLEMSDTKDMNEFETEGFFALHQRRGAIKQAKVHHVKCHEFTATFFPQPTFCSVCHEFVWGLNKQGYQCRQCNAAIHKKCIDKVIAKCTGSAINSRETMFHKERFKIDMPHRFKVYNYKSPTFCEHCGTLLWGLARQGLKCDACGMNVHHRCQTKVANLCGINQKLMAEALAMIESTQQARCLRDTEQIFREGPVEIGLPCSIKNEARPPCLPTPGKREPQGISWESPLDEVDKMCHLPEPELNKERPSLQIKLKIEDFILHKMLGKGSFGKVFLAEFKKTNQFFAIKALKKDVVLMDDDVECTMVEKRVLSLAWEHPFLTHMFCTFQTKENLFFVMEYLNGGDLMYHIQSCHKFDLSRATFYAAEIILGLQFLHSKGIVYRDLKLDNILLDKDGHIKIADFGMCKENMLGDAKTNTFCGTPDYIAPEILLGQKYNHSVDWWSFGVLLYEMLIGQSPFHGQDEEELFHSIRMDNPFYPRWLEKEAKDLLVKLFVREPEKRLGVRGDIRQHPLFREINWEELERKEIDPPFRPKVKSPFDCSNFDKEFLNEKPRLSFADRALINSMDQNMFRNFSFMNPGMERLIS
For test [5] the target is unchanged. The settings on record: at 1 µM.
In test [6] the target is Protein kinase C beta type (Homo sapiens) (UniProt P05771). The settings on record: at 0.1 µM.
Sequence of Protein kinase C beta type (Homo sapiens) (P05771 2-671 limits assumed): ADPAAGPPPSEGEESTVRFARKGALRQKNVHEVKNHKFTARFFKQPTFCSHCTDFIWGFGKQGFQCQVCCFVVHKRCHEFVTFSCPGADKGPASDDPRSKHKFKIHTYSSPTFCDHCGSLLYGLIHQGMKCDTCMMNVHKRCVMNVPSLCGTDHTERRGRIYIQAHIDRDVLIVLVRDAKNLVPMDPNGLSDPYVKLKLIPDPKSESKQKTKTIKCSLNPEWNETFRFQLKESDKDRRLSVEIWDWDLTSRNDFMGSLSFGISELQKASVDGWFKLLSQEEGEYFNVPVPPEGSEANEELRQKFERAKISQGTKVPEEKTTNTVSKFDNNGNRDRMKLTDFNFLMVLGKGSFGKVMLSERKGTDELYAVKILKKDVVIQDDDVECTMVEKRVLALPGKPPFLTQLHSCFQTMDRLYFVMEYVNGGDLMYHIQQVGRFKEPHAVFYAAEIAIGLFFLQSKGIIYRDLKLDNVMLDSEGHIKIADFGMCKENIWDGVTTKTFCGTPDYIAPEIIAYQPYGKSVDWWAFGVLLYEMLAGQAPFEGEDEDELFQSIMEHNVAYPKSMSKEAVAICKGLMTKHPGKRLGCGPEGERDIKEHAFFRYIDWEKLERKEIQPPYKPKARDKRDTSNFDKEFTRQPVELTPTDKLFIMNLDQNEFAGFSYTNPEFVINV
Test [7] shares this target. Particulars: at 1 µM.
In test [8] the target is T2, Serine/threonine-protein kinase D1 (Homo sapiens) (UniProt Q15139).
T2 sequence (whole entry): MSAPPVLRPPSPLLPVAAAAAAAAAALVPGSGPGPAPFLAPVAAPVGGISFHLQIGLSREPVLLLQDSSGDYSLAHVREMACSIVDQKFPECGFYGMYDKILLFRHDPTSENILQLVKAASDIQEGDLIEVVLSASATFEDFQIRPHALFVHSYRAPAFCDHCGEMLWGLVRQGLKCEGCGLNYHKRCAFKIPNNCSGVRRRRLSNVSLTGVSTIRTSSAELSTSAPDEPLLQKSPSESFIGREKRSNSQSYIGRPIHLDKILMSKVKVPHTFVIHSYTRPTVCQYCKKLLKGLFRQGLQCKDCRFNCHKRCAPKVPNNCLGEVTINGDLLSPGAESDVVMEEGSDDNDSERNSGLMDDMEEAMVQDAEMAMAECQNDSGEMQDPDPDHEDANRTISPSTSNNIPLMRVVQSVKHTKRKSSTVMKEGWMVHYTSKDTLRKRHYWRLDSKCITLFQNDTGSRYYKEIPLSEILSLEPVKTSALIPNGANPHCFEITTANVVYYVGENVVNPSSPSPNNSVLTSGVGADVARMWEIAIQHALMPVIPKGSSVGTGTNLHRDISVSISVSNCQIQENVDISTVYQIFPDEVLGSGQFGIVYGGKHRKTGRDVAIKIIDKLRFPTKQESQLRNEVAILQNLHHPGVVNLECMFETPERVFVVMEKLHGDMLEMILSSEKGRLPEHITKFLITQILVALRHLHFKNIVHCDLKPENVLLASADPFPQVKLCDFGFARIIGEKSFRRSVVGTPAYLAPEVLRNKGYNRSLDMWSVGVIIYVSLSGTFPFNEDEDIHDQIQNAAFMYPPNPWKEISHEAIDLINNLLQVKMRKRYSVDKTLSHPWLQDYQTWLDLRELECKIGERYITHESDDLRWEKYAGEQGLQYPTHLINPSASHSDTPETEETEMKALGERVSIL
The settings on record: at 0.1 µM.

Test [9] deals with T2, Serine/threonine-protein kinase D1 (Homo sapiens). The settings on record: at 1 µM.
Test [10] has as its target T3, Serine/threonine-protein kinase D2 (Homo sapiens) (UniProt Q9BZL6).
T3 sequence (whole entry): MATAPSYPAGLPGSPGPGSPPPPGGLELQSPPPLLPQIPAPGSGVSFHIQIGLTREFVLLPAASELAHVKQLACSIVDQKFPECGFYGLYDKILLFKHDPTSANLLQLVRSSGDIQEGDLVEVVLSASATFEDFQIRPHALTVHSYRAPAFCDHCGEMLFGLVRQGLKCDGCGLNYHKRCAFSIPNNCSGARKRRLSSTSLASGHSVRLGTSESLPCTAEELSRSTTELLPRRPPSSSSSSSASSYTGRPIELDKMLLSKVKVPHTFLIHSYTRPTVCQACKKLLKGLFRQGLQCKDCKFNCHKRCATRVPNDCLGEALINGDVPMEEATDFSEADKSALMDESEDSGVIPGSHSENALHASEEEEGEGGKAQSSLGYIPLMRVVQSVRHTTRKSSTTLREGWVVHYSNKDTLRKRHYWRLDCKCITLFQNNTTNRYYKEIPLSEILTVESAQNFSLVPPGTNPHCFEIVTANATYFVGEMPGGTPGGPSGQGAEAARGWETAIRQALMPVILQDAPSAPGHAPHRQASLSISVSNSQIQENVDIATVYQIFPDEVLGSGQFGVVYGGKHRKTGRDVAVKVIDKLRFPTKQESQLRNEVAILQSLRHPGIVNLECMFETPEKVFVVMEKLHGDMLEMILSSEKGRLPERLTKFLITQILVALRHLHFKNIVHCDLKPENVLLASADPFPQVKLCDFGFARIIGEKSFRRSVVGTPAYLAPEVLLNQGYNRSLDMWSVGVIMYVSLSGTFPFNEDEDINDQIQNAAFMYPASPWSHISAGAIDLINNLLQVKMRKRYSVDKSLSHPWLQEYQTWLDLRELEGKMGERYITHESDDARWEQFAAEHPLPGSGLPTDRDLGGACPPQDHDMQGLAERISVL
Particulars: at 0.1 µM.

Test [11] deals with T3, Serine/threonine-protein kinase D2 (Homo sapiens). The settings on record: at 1 µM.
Test [12] deals with T4, Serine/threonine-protein kinase D3 (Homo sapiens) (UniProt O94806).
T4 sequence (whole entry): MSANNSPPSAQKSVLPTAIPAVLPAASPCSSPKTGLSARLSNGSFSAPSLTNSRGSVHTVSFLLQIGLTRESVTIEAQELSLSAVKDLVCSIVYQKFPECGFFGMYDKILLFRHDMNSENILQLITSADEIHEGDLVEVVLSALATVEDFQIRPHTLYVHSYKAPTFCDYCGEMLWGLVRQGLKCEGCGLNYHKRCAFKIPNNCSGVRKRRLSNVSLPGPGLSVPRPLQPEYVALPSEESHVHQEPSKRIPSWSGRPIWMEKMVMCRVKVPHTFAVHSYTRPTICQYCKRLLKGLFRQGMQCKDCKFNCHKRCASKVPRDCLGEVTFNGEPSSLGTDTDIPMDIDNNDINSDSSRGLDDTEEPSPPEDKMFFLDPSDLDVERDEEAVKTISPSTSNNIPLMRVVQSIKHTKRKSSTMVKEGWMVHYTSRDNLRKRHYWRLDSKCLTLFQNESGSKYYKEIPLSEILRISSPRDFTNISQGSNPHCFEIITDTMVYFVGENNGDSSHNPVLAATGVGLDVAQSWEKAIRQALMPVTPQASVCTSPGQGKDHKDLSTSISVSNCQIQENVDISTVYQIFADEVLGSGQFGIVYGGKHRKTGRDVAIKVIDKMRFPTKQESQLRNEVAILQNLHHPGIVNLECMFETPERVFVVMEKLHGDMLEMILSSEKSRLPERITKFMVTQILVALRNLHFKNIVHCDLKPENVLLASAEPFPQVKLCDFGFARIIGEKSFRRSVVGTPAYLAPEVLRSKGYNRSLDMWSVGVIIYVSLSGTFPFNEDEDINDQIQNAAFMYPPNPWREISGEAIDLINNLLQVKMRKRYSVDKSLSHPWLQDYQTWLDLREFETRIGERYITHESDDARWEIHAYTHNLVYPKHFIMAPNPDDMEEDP
Particulars: at 0.1 µM.

In test [13] the target is T4, Serine/threonine-protein kinase D3 (Homo sapiens). The settings on record: at 1 µM.
In test [14] the target is T5, cGMP-dependent protein kinase 1 (Homo sapiens) (UniProt Q13976).
T5 sequence (whole entry): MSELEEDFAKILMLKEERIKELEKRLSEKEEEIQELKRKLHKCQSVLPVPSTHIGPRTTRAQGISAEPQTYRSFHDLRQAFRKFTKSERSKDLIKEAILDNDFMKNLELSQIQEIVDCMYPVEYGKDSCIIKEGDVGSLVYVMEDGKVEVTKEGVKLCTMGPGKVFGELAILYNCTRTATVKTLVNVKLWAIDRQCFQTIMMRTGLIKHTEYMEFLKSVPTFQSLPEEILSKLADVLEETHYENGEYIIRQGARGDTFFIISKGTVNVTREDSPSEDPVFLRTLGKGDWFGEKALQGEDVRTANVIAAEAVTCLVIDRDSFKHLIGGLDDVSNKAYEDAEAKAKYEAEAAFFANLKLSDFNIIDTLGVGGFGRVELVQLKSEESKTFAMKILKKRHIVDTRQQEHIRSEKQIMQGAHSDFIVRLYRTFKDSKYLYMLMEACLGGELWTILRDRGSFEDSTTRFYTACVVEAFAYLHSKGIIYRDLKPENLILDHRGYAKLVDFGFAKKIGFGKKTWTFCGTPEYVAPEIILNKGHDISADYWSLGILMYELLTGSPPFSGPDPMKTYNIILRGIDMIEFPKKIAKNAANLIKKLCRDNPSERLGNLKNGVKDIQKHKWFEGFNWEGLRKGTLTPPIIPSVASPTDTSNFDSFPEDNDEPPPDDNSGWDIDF
Particulars: at 0.1 µM.

In test [15] the target is T5, cGMP-dependent protein kinase 1 (Homo sapiens). The settings on record: at 1 µM.
The target of test [16] is T6, cGMP-dependent protein kinase 2 (Homo sapiens) (UniProt Q13237).
T6 sequence (whole entry): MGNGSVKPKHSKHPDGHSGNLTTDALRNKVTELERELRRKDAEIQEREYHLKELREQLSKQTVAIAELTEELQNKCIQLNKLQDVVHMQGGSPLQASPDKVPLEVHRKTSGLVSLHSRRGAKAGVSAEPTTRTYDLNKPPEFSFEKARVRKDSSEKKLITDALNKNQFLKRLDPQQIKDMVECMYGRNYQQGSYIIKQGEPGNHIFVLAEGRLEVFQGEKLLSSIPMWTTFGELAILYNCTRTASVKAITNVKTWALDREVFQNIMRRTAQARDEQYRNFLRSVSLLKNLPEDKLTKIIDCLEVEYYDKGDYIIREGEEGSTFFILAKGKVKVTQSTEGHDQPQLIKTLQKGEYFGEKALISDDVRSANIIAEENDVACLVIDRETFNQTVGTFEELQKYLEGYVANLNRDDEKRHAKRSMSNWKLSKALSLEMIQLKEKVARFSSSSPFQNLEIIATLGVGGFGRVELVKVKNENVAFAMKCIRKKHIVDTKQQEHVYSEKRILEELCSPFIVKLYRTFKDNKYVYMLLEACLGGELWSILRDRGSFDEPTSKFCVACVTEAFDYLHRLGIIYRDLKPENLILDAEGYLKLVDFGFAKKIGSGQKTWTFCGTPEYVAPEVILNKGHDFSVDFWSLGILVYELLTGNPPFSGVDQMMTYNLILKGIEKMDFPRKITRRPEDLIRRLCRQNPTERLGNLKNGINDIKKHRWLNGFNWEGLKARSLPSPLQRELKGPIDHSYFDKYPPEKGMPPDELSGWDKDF
The settings on record: at 0.1 µM.

The target of test [17] is T6, cGMP-dependent protein kinase 2 (Homo sapiens). The settings on record: at 1 µM.
The target in test [18] is T7, cAMP-dependent protein kinase catalytic subunit PRKX (Homo sapiens) (UniProt P51817).
T7 sequence (whole entry): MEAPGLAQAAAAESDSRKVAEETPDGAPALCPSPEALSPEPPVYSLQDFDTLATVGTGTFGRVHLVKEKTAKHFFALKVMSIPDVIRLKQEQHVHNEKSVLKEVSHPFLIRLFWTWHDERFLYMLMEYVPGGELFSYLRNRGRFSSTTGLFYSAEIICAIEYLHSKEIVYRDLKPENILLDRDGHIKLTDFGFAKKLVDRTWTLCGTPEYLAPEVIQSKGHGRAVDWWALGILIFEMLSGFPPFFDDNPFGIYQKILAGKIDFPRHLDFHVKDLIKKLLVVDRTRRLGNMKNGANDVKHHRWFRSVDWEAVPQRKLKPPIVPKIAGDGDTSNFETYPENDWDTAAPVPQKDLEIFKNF
Particulars: at 0.1 µM.

The target of test [19] is T7, cAMP-dependent protein kinase catalytic subunit PRKX (Homo sapiens). Particulars: at 1 µM.
Test [20] has as its target Rho-associated protein kinase 1 (Homo sapiens) (UniProt Q13464). Particulars: at 0.1 µM.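 Further: values are mean percent inhibition of ROCK1.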

The results in this text go back to ChEMBL document CHEMBL1961873, “Compounds: GSK PKIS; Assays: Nanosyn kinase panel” (2012).

What is called inhibition is the change of the read-out against control, counted positive when it falls.

Sequence of Rho-associated protein kinase 1 (Homo sapiens) (Q13464 2-1354 limits assumed): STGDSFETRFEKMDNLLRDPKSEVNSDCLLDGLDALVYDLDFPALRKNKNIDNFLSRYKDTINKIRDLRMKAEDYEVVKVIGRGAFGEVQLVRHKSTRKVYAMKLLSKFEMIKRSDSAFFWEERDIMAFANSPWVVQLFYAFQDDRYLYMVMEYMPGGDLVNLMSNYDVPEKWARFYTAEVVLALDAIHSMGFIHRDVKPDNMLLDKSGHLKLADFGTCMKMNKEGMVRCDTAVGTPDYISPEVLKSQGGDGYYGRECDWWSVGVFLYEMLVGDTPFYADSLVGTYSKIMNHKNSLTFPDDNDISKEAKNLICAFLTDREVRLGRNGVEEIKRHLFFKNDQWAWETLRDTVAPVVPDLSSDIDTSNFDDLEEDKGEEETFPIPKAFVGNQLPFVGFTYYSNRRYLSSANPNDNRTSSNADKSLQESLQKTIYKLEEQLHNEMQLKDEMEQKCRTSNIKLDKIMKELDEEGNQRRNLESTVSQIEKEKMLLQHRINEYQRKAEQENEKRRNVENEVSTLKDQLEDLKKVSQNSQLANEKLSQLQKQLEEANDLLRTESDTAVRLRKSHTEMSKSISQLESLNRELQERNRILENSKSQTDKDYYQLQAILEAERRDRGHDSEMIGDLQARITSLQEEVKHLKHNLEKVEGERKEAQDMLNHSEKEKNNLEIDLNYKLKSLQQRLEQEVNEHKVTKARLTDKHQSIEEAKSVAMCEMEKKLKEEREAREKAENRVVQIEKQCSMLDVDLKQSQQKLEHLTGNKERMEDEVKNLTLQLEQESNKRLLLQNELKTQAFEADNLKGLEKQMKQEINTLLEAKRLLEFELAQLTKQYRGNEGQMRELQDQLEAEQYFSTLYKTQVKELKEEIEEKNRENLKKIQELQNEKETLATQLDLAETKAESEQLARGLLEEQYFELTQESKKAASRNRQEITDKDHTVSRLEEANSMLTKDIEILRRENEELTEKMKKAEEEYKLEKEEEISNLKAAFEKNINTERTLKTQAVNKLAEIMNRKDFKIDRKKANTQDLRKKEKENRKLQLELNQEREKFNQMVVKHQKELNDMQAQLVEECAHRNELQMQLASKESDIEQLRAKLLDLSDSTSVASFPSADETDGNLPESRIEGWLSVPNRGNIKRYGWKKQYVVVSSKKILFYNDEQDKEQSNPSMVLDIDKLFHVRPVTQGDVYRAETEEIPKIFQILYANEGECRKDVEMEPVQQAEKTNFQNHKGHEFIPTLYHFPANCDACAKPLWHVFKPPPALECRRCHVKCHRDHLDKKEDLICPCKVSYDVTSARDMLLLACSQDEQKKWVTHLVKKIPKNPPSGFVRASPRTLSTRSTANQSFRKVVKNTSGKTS

As for `c1ccc(Oc2ccc(Nc3ncc(-c4ccccc4)o3)cc2)cc1`, the inhibition came to 3.46% in test [1]; 1.87% in test [2]; 0.57% in test [3]; 1.08% in test [4]; 0.33% in test [5]; 0.45% in [6]. For the same molecule, the inhibition came out at 1.67% in [7]; 2.12% in [8]; 4.49% in [9]; 1.43% in test [10]; 3.8% in test [11]; 2.14% in test [12]. Further, the inhibition in test [13] is 3.61%; in [14], 2.21%; in [15], 3.15%; in test [16], 1.21%; in test [17], 3.1%; in [18] it was 2.99%. In addition, the inhibition was 6.18% in test [19] and 3.48% in test [20].
On to `Cc1ccc(C(=O)NC2CCC2)cc1-c1ccc(C(=O)NCC2CC2)cc1`, for which the inhibition in test [1] was 0.94%; in test [2], 2.17%; in test [3], 2.33%; in test [4], 0.68%; in test [5], -0.42%; in [6], 0.24%. Further, the inhibition in test [7] was determined as 0.53%; in [8], 2.65%; in test [9] it was 3.61%; in test [10] it was 2.36%; in test [11] it was 2.79%; in [12], 2.86%. The inhibition was 2.6% in test [13]; 3.87% in test [14]; 3.84% in test [15]; 1.07% in test [16]; 3.54% in test [17]; 1.55% in test [18]. For the same molecule, the inhibition was -0.61% in [19] and 1.21% in test [20].
